Source: PubChem BioAssay AID2147 (National Center for Advancing Translational Sciences (NCATS), 2009)
In all, about 230,000 compounds went through this assay and about 3,600 (1.6%) were called active. Roughly 15% stayed inconclusive and do not appear here. Many of the other results were omitted from the sample, so actives are more common in it than they were. Unmarked numbers belong to inactive results. Calls come from the whole dose curve; as a rule, active = well fitted inhibition curve with a large enough effect (not every such curve was filed as active); inconclusive = small, poorly fitted or top-dose-only effect, or another doubt; inactive = no such curve, though single readings can be large or run the other way.

These molecules were tested against Lysine-specific demethylase 4E (Homo sapiens) (UniProt B2RXH2) (assay: qHTS Assay for Inhibitors of Human Jumonji Domain Containing 2E (JMJD2E)). Details: JMJD2E catalytic domain, FDH-coupled NADH fluorescence (FDH is formaldehyde dehydrogenase); series mostly up to 57.1 µM; activity change, negative = inhibition: at the top concentration.
Chain of Lysine-specific demethylase 4E (Homo sapiens) (B2RXH2 1-337 limits assumed): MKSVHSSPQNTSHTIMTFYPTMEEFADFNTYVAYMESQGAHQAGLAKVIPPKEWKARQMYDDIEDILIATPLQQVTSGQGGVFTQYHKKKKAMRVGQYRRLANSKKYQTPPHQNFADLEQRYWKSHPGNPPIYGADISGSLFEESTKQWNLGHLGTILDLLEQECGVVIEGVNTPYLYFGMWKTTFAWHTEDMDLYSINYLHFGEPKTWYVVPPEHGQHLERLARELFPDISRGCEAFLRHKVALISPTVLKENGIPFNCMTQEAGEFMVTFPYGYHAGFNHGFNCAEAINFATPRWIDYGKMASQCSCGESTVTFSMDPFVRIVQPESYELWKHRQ
From the text: Assay Provider: Structural Genomics Consortium [SGC] Screening Center PI: Austin, C.P. Screening Center: NIH Chemical Genomics Center [NCGC] The fine interplay among methylation states of several lysine residues on the tails of histone proteins is a major determinant of the transcriptional state of the associated DNA coding regions and is commonly referred to as the histone code. Histone lysine demethylases catalyze the removal of methyl groups from methylated lysine sidechains on histones H3 and H4, thus antagonizing the reactions catalyzed by histone lysine methyltransferases. […] In search for novel inhibitors of JMJD2E demethylase, a member of the largest set of histone demethylases belonging to the Fe(II) and 2-oxoglutarate oxygenase (2OG) superfamily, we performed a quantitative high-throughput screen (Inglese 2006) by using an assay which utilizes a trimethylated peptide substrate corresponding to a fragment of histone H3 (sequence ARKme3STGGK) with detection of the formaldehyde co-product in real time by a formaldehyde dehydrogenase (FDH) coupled reaction. FDH catalyzes oxidation of formaldehyde to formic acid with the concomitant reduction of the non-fluorescent beta-nicotinamide adenine dinucleotide hydrate (NAD+) cofactor to the fluorescent NADH co-product. References: Inglese, J., Auld, D., Jadhav, A., Johnson, R., Simeonov, A., Yasgar, A., Zheng, W. and Austin, C. Proc Natl Acad Sci USA 2006, 103, 11473-11478. N. R. Rose, S. S. Ng, J. Mecinovic, B. M. Lienard, S. H. Bello, Z. Sun, M. A. McDonough, U. Oppermann and C. J. Schofield, J Med Chem, 2008, 51, 7053-7056. Sakurai, M., Rose, N., Schultz, L., Quinn, A., Jadhav, A., Ng, S., Oppermann, U., Schofield, C.J. and Simeonov, A. Mol BioSystems 2009, in press. S. Michael, D. Auld, C. Klumpp, A. Jadhav, W. Zheng, N. Thorne, C. Austin, J. Inglese and A. Simeonov, Assay Drug Dev Technol, 2008, 6, 637-657.
Reagents and Controls: Ferrous ammonium sulfate, (+)-sodium L-ascorbate, beta-nicotinamide adenine dinucleotide hydrate (NAD+), Tween-20, formaldehyde dehydrogenase from P. putida (FDH), and disodium 2-oxoglutarate were from Sigma (St. Louis, MO). Black solid-bottom 384-well or 1,536-well assay plates were from Greiner Bio-One (Monroe, NC). Enzyme was supplied by Prof. Udo Oppermann, SGC-Oxford. The catalytic domain of human JMJD2E (residues 1-337) was produced as an N-terminally His6-tagged protein in E. coli, and purified by Ni-affinity chromatography and size-exclusion chromatography, and stored in HEPES 50 mM/ NaCl 500 mM pH 7.5, as reported in Rose 2008. The trimethylated histone peptide substrate ARK(me3)STGGK was synthesized and HPLC-purified by the Tufts University Core Facility (Boston, MA). Substrate solution (Sakurai 2009) contained 50 uM ARK(me3)STGGK, 0.00025 U/uL FDH, 50 uM 2-oxoglutarate, 250 uM NAD+, 1 mM ascorbate, and 10 uM ferrous ammonium sulfate. Controls and plate map: Buffer (150 mM HEPES pH 7.5 containing 0.01% Tween-20) in columns 3 and 4 as negative control (no enzyme) and 100 nM JMJD2E final concentration in columns 1,2, and 5-48. Assay Steps: Enzyme and buffer solutions (3 uL) were dispensed into a 1,536-well Greiner black solid-bottom assay plate. The library compounds (23 nL) were transferred using a Kalypsys pintool equipped with 1,536-pin array. The plate was incubated at room temperature (15 min), and then a 1 uL aliquot of substrate solution was added to initiate the reaction. The plate was transferred to ViewLux imager where an initial reading using standard UV optics (Ex 340 nm, Em 450 nm) was obtained. The plate was then removed from the reader, incubated for 30 minutes at room temperature, and returned to the reader for a second fluorescence reading. A fully automated robotic screening system (Kalypsys Inc, San diego, CA) was used to perform the above steps as described previously (Michael 2008). […]
Note: nearly all actives have a fitted effect of over 50% in size.
Potency is the fitted concentration of half-maximal effect.
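Throughout, for activity change, negative = inhibition: 0% = wells with enzyme and -100% = buffer wells without enzyme.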

Row | SMILES | Potency | activity change, negative = inhibition
1 | Cc1cc(C)n(CC(C)NCc2c(C(=O)N3CCOCC3)nc3c(C)cccn23)n1 (stereo not given) |  | -4.89%
2 | O=C(NNC(=S)NC(=O)c1cn(-c2ccccc2)nc1-c1ccccc1)c1ccncc1 | 14.1 µM (active) | 
3 | O=c1[nH]c(CSc2ccccc2)nc2c1oc1ccccc12 |  | -0.198%
4 | O=C(NCc1ccco1)O[C@@H]1C(=O)c2cc(Br)ccc2O[C@H]1c1ccc2c(c1)OCO2 |  | 17.8%
5 | O=C(Nc1ccc2c(c1)OCCO2)c1cnccn1 |  | 2.22%
6 | Cc1ccc(CN2CCN(Cc3cn(C)nc3-c3ccccc3)CC2CCO)o1 (stereo not given) |  | -0.595%
7 | Cc1cccc(-n2cc(CN3CCN(C(=O)c4ncn[nH]4)CC3)c(-c3cccc(F)c3)n2)c1 |  | 8.66%
8 | Oc1ccc(N=Nc2nccs2)c(O)c1 | 8.91 µM (active) | 
9 | COc1ccc(/C=C/C(=O)Nc2ccc(C)cc2)cc1S(=O)(=O)N1CCOCC1 |  | 1.97%
10 | CC(C)(C)C(=O)/C(C#N)=C/c1ccc(O)cc1 |  | -3.99%
11 | CCOc1ccc(/C=N/NC(=O)CSc2ccccn2)cc1O |  | -4.84%
12 | CCCCCCCCCCCCC(NC(C)=O)(C(=O)OCC)C(=O)OCC |  | -21.7%
13 | CCCN(C/C=C\I)[C@@H]1CCc2cccc(O)c2C1 | 28.2 µM (active) | 
14 | O=C(/C=C/Sc1ncn[nH]1)c1ccc(Cl)cc1 | 7.08 µM (active) | 
15 | O=C(NCc1ccccc1)c1ccc(S(=O)(=O)Nc2cccc(C(F)(F)F)c2)cc1 |  | 0.951%
16 | c1ccc(C2c3[nH]c4ccccc4c3CCN2Cc2cccn2-c2cccnc2)nc1 (stereo not given) | 14.1 µM (active) | 
17 | CCn1c(SCC(=O)N/N=C/c2ccncc2)nc2ccccc21 |  | 3.37%
18 | Cc1nnc(SC(C(=O)c2ccccc2)c2ccccc2)[nH]c1=O (stereo not given) |  | -1.45%
19 | Cc1noc(C)c1-c1nc(CSc2ccc(Cl)cc2)no1 |  | -5.99%
20 | CCC(=O)/C=C1\Sc2ccccc2N1CC |  | -12.4%
21 | COC(=O)N(NC(=O)C(O)(C(C)C)C(C)C)c1ccccc1 |  | 2.87%
22 | O=C(O)c1ccc(NC(=O)c2cn(-c3ccccc3)nc2-c2ccc(Cl)cc2)cc1 |  | -3.12%
23 | O=C(CCN1CCCCC1)N=Nc1c(O)[nH]c2ccccc12 |  | 4.17%
24 | CN(C)C(=S)Nc1ccc(Br)cc1Cl |  | 9.36%
25 | CN(C)C(=O)c1cccn(Cc2cccc(C(F)(F)F)c2)c1=O |  | -5.47%
26 | CCOC(=O)N1CCN(c2c(NCCN3CCN(c4ccccc4F)CC3)c(=O)c2=O)CC1 |  | 2.57%
27 | Cc1ccc(OCc2n[nH]c(=S)n2-c2ccc(C)cc2)cc1 |  | -3.16%
28 | O=C(COC(=O)c1c2c(nc3ccccc13)/C(=C\c1cccs1)CCC2)Nc1ccccc1Cl |  | -20.3%

Row | SMILES | Potency | activity change, negative = inhibition
29 | Brc1ccc(CSc2ccc(-c3ccco3)nn2)cc1 |  | -6.02%
30 | O=C(CSc1nnnn1-c1ccc(O)cc1)N1N=C(c2ccc3ccccc3c2)CC1c1ccccc1 (stereo not given) | 1.41 µM (active) | 
31 | O=C(c1cc(COc2c(F)cccc2F)on1)N1CCSCC1 |  | 4.11%
32 | c1cnn(-c2cc(N3CCOCC3)ncn2)c1 |  | -0.0538%
33 | CC(OC(=O)c1ccc(NS(=O)(=O)c2ccc3[nH]c(=O)[nH]c3c2)cc1)C(=O)Nc1cccc(Cl)c1Cl (stereo not given) |  | -4.34%
34 | COc1ccc(Cc2nnc(SC)[nH]c2=O)cc1 |  | 8.09%
35 | COCCCNC(=S)N(Cc1ccccc1)Cc1ccc(F)cc1 |  | -4.9%
36 | Nc1nonc1-n1nnc(C(=O)N/N=C/c2cc(Br)ccc2O)c1CSC1=NCCS1 | 20 µM (active) | 
37 | Cn1c(SCC(=O)N/N=C/c2ccc(O)c(O)c2)nc2ccccc21 | 25.1 µM (active) | 
38 | CSc1ccccc1NC(=O)CN(C)CC(=O)Nc1cccc(Br)c1 |  | -20.7%
39 | Cc1ccnc(Nc2nc3ccccc3s2)n1 |  | 1.18%
40 | O=C(Nc1cn(-c2ccccc2)nc1-c1ccccc1)c1ccccc1 |  | 302%
41 | NC(=O)c1ccc(NC(=O)COC(=O)c2c3c(nc4ccccc24)/C(=C\c2ccc4c(c2)OCO4)CCC3)cc1 | 3.16 µM (active) | 
42 | CCn1cc(C(=O)NCCCN2CCCCCC2)c(=O)c2cc(S(=O)(=O)N3CCc4ccccc4C3)ccc21 | 25.1 µM (active) | 
43 | CC(C)OCCCNC(=O)c1ccc(C2SCC(=O)N2Cc2ccco2)cc1 (stereo not given) |  | -12.8%
44 | OCCC1CN(Cc2ccc(Oc3ncccn3)cc2)CCN1CCc1ccccc1 (stereo not given) |  | -5.89%
45 | O=C(CCCN1C(=O)/C(=C\c2ccccc2)SC1=S)Nc1ccccc1O |  | 0.574%
46 | Oc1c(Br)cccc1/C=N/Nc1c(F)c(F)c(F)c(F)c1F |  | 0.236%
47 | COc1ccc(N(C(=O)c2cccnc2)S(=O)(=O)c2ccc3c(c2)n(C)c(=O)n3C)cc1 |  | -1.75%
48 | O=C(CCC(=O)Nc1ccccc1)N/N=C/c1ccccc1F |  | -1.17%
49 | CC(=O)Nc1nc2c(s1)C(=O)NCC(C)(C)C2 |  | 6.1%
50 | COc1ccccc1OCC(=O)O/N=C(\N)c1ccccn1 |  | -4.76%
51 | O=C(N/N=C\c1cc(Br)c(Br)o1)C1COc2ccccc2O1 (stereo not given) |  | -26.6%
52 | c1ccc(CSc2nnc(-c3ccco3)c(-c3ccco3)n2)cc1 | 7.94 µM (active) | 
53 | Cc1ccc(CN(Cc2cccnc2)C(=S)Nc2cc(Cl)ccc2C)cc1 |  | -10%
54 | c1ccc(Nc2n[nH]nc2-c2ccccc2)cc1 |  | -1.65%
55 | Cc1noc(C)c1COC(=O)COc1ccc(-c2ccccc2)cc1 |  | 7.05%
